We go through 16 compounds from PubChem BioAssay (NCI).

About 83,000 compounds went through this panel and 20% of them were active in at least one assay; those are over-represented in the sample as a whole.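 Method: cells in 96-well plates; compound added at one concentration; 48 h incubation; percent growth measured; values under 10 scored active.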 Unmarked numbers belong to inactive results. Calls of active or inactive are those of the source.

Among the test systems are HCT-15 colon; HT29 colon; SNB-75 CNS; SNB-19 CNS; U251 CNS; PC-3 prostate; SK-MEL-5 melanoma; UACC-62 melanoma; LOX IMVI melanoma; SK-MEL-28 melanoma.
What all share (assay): NCI-60 one-dose screen, 48 h (100 = growth as untreated, 0 = no growth, -100 = all killed)
Common to all, as to details: 10 µM

In the case of `CCC(C)[C@H](NC(C)=O)C(=O)N[C@@H](CCCNC(=N)N)C(=O)N[C@@H](CCCCN)C(=O)N[C@@H](CC1CCC(O)CC1)C(=O)NC(C(=O)N[C@@H](CCSC)C(=O)N[C@@H](CCCNC(=N)N)C(=O)N[C@@]1(C)CCC/C=C\CCC[C@@](C)(C(=O)NC(C(=O)N[C@@H](CCC(=O)O)C(=O)N[C@@H](CC(C)C)C(=O)N[C@H](C(=O)N[C@@H](CCC(=O)O)C(N)=O)C(C)C)[C@@H](C)O)NC(=O)[C@H](CCC(N)=O)NC(=O)[C@H](CC(C)C)NC(=O)[C@H](CC(C)C)NC1=O)[C@@H](C)O` (stereo not given in full), the growth was 100% in the assay on HCT-15 colon; 90.6% in the assay with HT29 colon; 107% in the assay with SNB-75 CNS; 110% with SNB-19 CNS; 98.9% with U251 CNS; 99.1% in the assay with PC-3 prostate. The growth in the assay with SK-MEL-5 melanoma was 102%; with UACC-62 melanoma, 99.6%; with LOX IMVI melanoma, 109%; in the assay on SK-MEL-28 melanoma it was 94.6%.

Turning to `COC(=O)c1cc2oc(/C=C3/SC(=S)N(N)C3=O)cc2n1Cc1ccccc1`, the growth in the assay on HCT-15 colon was 47%; in the assay with HT29 colon, 63%; in the assay on SNB-75 CNS, 29.3%; with SNB-19 CNS, 84.5%; with U251 CNS, 45.3%; in the assay on PC-3 prostate, -3.5% (active). Besides, the growth in the assay with SK-MEL-5 melanoma was 45.4%; in the assay with UACC-62 melanoma it was 50.6%; in the assay with LOX IMVI melanoma, 34.6%; with SK-MEL-28 melanoma it was -71.4% (active).

Turning to `CC1OC2CC(=O)OC2C2=C1C(=O)c1c(O)c3c(c(O)c1C2=O)C1CC(O)C3(O)C(C)O1` (stereo not given), the growth was -15.8% (active) in the assay on HCT-15 colon; -15.9% (active) in the assay on HT29 colon; -28.9% (active) in the assay on SNB-75 CNS; 4.68% (active) in the assay on SNB-19 CNS; -23.4% (active) in the assay with U251 CNS; 7.91% (active) in the assay with PC-3 prostate. In addition, the growth in the assay on SK-MEL-5 melanoma is -96.1% (active); in the assay with UACC-62 melanoma, -76.5% (active); in the assay with LOX IMVI melanoma, -65.9% (active); with SK-MEL-28 melanoma it was -51.5% (active).

Regarding `C#CCOc1c(OC)cc(C(=O)/C(C)=C/c2cccc(N=[N+]=[N-])c2)cc1OC`, the growth is 18.7% in the assay on HCT-15 colon; 2.11% (active) in the assay with HT29 colon; 15.1% with SNB-75 CNS; 34.5% in the assay on SNB-19 CNS; 18.7% in the assay on U251 CNS; 22.7% in the assay on PC-3 prostate. Further, the growth in the assay with SK-MEL-5 melanoma was 35.2%; with UACC-62 melanoma, 37.7%; with LOX IMVI melanoma, 30.4%; in the assay with SK-MEL-28 melanoma it was 58.8%.

For the compound `Cc1c(Cl)cccc1NC(=O)CN1CCOCC1`, the growth in the assay on HCT-15 colon is 99%; with HT29 colon, 84.2%; in the assay with SNB-75 CNS it was 88.9%; in the assay on SNB-19 CNS, 117%; in the assay with U251 CNS, 106%; in the assay with PC-3 prostate, 102%. In addition, the growth was 101% with SK-MEL-5 melanoma, 103% in the assay on UACC-62 melanoma, 97.4% in the assay with LOX IMVI melanoma and 109% in the assay with SK-MEL-28 melanoma.

Consider `CCN1CCN(CCC(=O)Nc2cccc(-n3cc(-c4ccncc4)c(-c4ccc(Cl)c(OC)c4)n3)c2)CC1`, for which the growth in the assay with HCT-15 colon is 13.7%; with HT29 colon, -23.4% (active); with SNB-75 CNS, 9.22% (active); in the assay with SNB-19 CNS it was 39.4%; with U251 CNS, -7.85% (active); in the assay on PC-3 prostate it was 16.5%. The growth was -3.03% (active) in the assay on SK-MEL-5 melanoma, -17% (active) with UACC-62 melanoma, -47.5% (active) in the assay on LOX IMVI melanoma and -52.3% (active) with SK-MEL-28 melanoma.

`O=C1CC(SC(=S)C2CCCC2=O)C(=O)N1` (stereo not given): the growth in the assay with HCT-15 colon was 98.1%; in the assay on HT29 colon, 103%; in the assay on SNB-75 CNS, 105%; in the assay on SNB-19 CNS it was 94.7%; in the assay on U251 CNS it was 97.1%; with PC-3 prostate, 97.1%. For the same compound, the growth is 103% with SK-MEL-5 melanoma, 102% with UACC-62 melanoma, 97.5% with LOX IMVI melanoma and 113% with SK-MEL-28 melanoma.

As for `CCOC(=O)c1cc(C(=O)c2cc(OC)c(OC)c(OC)c2)n2ncc3ccccc3c12`, the growth in the assay with HCT-15 colon is 58.5%; in the assay with HT29 colon, 29.6%; in the assay with SNB-75 CNS, 79.5%; in the assay on SNB-19 CNS, 88.2%; with U251 CNS it was 81%; with PC-3 prostate it was 54.6%. Further, the growth is 34.5% with SK-MEL-5 melanoma, 70.2% in the assay with UACC-62 melanoma, 66.3% in the assay on LOX IMVI melanoma and 90.9% in the assay on SK-MEL-28 melanoma.

In the case of `O=c1[nH]c(=O)n(C2C[C@H](O)[C@@H](CO)O2)cc1C(F)(F)F` (stereo not given in full), the growth in the assay on HCT-15 colon was 107%; in the assay with HT29 colon, 103%; with SNB-75 CNS, 94.3%; in the assay with SNB-19 CNS, 119%; with U251 CNS it was 102%; in the assay with PC-3 prostate it was 91.9%. In addition, the growth in the assay on SK-MEL-5 melanoma was 106%; in the assay with UACC-62 melanoma it was 108%; in the assay with LOX IMVI melanoma, 103%; in the assay with SK-MEL-28 melanoma, 120%.

Regarding `COc1cc(OC)c2c(=O)c(O)c(-c3ccccc3)oc2c1`, the growth was 51.7% with HCT-15 colon; 99.6% in the assay with HT29 colon; 76% in the assay with SNB-75 CNS; 62.4% with SNB-19 CNS; 47.1% with U251 CNS; 67.1% with PC-3 prostate. Besides, the growth with SK-MEL-5 melanoma is 72.4%; in the assay with UACC-62 melanoma, 72.1%; in the assay with LOX IMVI melanoma it was 59.1%; in the assay on SK-MEL-28 melanoma it was 95.8%.

With `CC(=O)N[C@H](C(=O)N[C@@H](CCCNC(=N)N)C(=O)N[C@@H](CCCCN)C(=O)N[C@@H](CCCNC(=N)N)C(=O)N[C@]1(C)CCC/C=C\CCC[C@@](C)(C(=O)N[C@@H](CC(C)C)C(=O)N[C@@H](CC(C)C)C(=O)N[C@@H](CCC(N)=O)C(=O)N[C@@H](CCC(=O)O)C(=O)N[C@@H](CCCNC(=N)N)C(=O)N[C@@H](CCC(=O)O)C(=O)N[C@@H](CC(C)C)C(=O)N[C@H](C(=O)N[C@@H](CCC(=O)O)C(N)=O)C(C)C)NC(=O)[C@H](CCCNC(=N)N)NC(=O)[C@H](CC(C)C)NC1=O)C(C)C`, the growth in the assay with HCT-15 colon is 109%; in the assay on HT29 colon, 95.3%; in the assay on SNB-75 CNS, 119%; in the assay with SNB-19 CNS, 105%; in the assay with U251 CNS it was 100%; in the assay with PC-3 prostate, 104%. In addition, the growth is 102% in the assay on SK-MEL-5 melanoma, 105% with UACC-62 melanoma, 105% in the assay with LOX IMVI melanoma and 111% with SK-MEL-28 melanoma.

Turning to `C=CCN(CC=C)C(=O)[C@H](CC)[C@@H]1CC[C@@H](C)[C@@H]([C@H](C)[C@@H](O)[C@@H](C)C(=O)[C@H](CC)C2O[C@]3(C=CC(=O)[C@]4(CC[C@@](C)([C@H]5CC[C@](O)(CC)[C@H](C)O5)O4)O3)[C@H](C)C[C@@H]2C)O1` (stereo not given in full), the growth in the assay with HCT-15 colon is 11.5%; in the assay with HT29 colon, 16.7%; in the assay on SNB-75 CNS it was 38.7%; with SNB-19 CNS, 23.8%; in the assay on U251 CNS it was 30.5%; with PC-3 prostate, 14.7%. For the same compound, the growth in the assay on SK-MEL-5 melanoma was -12.3% (active); with UACC-62 melanoma, 10.7%; in the assay with LOX IMVI melanoma, 36.9%; with SK-MEL-28 melanoma it was 19.8%.

Regarding `COc1ccc(-c2nnc(SCC(=O)Nc3ccc(C(=O)/C=C/c4ccccc4)cc3)n2-c2ccccc2)cc1OC`, the growth in the assay with HCT-15 colon is 86.5%; in the assay with HT29 colon, 60.3%; with SNB-75 CNS, 84.2%; in the assay with SNB-19 CNS, 83.3%; in the assay on U251 CNS, 79.5%; in the assay on PC-3 prostate, 69.5%. The growth with SK-MEL-5 melanoma is 83.1%; in the assay with UACC-62 melanoma it was 81.1%; with LOX IMVI melanoma, 32.5%; in the assay on SK-MEL-28 melanoma, 89.3%.

As for `COc1cc(C2C(C#N)=C(N)Oc3cc(O)ccc32)cc(OC)c1OC` (stereo not given), the growth was 30.1% in the assay with HCT-15 colon; 2.42% (active) with HT29 colon; 33.9% with SNB-75 CNS; 44.9% in the assay on SNB-19 CNS; 11.1% in the assay with U251 CNS; 21.5% with PC-3 prostate. Also, the growth is 23% in the assay with SK-MEL-5 melanoma, 38.4% in the assay on UACC-62 melanoma, 45.7% with LOX IMVI melanoma and 58% in the assay on SK-MEL-28 melanoma.

Consider `Oc1ccc(-c2[nH]c3ccccc3c2-c2nc3ccccc3o2)cc1`, for which the growth in the assay on HCT-15 colon is 25.4%; in the assay on HT29 colon it was 27.8%; with SNB-75 CNS, 52.3%; in the assay with SNB-19 CNS, 89.6%; in the assay with U251 CNS, 60.9%; in the assay with PC-3 prostate, 57.4%. Further, the growth with SK-MEL-5 melanoma is 43.4%; in the assay with UACC-62 melanoma, 59.6%; in the assay with LOX IMVI melanoma, 34.6%; in the assay on SK-MEL-28 melanoma, 58%.

As to `COc1cc(-c2csc(NC(=O)Nc3cc(C(F)(F)F)cc(C(F)(F)F)c3)n2)cc(OC)c1OC`, the growth was 11.8% in the assay on HCT-15 colon; 7.94% (active) in the assay with HT29 colon; 34.1% with SNB-75 CNS; 25.3% in the assay on SNB-19 CNS; 9.2% (active) in the assay on U251 CNS; 4.29% (active) with PC-3 prostate. Also, the growth with SK-MEL-5 melanoma is -4.49% (active); in the assay on UACC-62 melanoma it was 18.7%; in the assay on LOX IMVI melanoma, 6.63% (active); in the assay with SK-MEL-28 melanoma it was 17.6%.
